Test results reported in the supplement of paper PMC8728848.
The entries come from a sample that favours the strongest signals as a whole.

Assays:
Test in all cases: glycan array binding signal (z-score within array); higher = stronger binding
Conditions in all cases: glycan notation: IUPAC condensed, linker removed
Fuc(a1-2)Gal = biological target: Fuc(a1-2)Gal
Outline: (§1)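 The binding signal is a Z-score computed within each array. Data were drawn from 3228 arrays in the Consortium for Functional Glycomics database, restricted to those with a known protein sequence. Scores were averaged over arrays of the same protein sequence at different concentrations or buffers, and over linkers, and negative values can be taken as non-binding.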

[1] = biological target: Fuc(a1-2)Gal(b1-3)GlcNAc(b1-3)Gal(b1-4)Glc
Outline: as §1

[2] = biological target: Fuc(a1-2)Gal(b1-3)GlcNAc(b1-3)[Fuc(a1-2)Gal(b1-3)GlcNAc(b1-6)]GalNAc
Outline: as §1

Fuc(a1-2)Gal(b1-4)GlcNAc = biological target: Fuc(a1-2)Gal(b1-4)GlcNAc
Outline: as §1

[3] = biological target: Fuc(a1-2)Gal(b1-4)GlcNAc(b1-6)GalNAc
Outline: as §1

[4] = biological target: Fuc(a1-2)Gal6S(b1-3)GlcNAc6S
Outline: as §1

[5] = biological target: Fuc(a1-2)Gal6S(b1-4)Glc6S
Outline: as §1

[6] = biological target: Fuc(a1-2)[Gal(a1-3)]Gal(b1-3)GlcNAc(b1-2)Man(a1-3)[Fuc(a1-2)[Gal(a1-3)]Gal(b1-3)GlcNAc(b1-2)Man(a1-6)]Man(b1-4)GlcNAc(b1-4)[Fuc(a1-6)]GlcNAc
Outline: as §1

[7] = biological target: Fuc(a1-2)[Gal(a1-3)]Gal(b1-4)GlcNAc(b1-3)GalNAc
Outline: as §1

[8] = biological target: Fuc(a1-2)[GalNAc(a1-3)]Gal(b1-4)Glc
Outline: as §1

[9] = biological target: Fuc(a1-2)[GalNAc(a1-3)]Gal(b1-4)GlcNAc(b1-2)Man(a1-3)[Fuc(a1-2)[GalNAc(a1-3)]Gal(b1-4)GlcNAc(b1-2)Man(a1-6)]Man(b1-4)GlcNAc(b1-4)[Fuc(a1-6)]GlcNAc
Outline: as §1

[10] = biological target: Fuc(a1-3)[Gal(b1-4)]GlcNAc6S
Outline: as §1

[11] = biological target: Fuc(a1-3)[Gal3S(b1-4)]Glc
Outline: as §1

[12] = biological target: Gal(a1-3)Gal(b1-4)GlcNAc(b1-2)Man(a1-3)[Gal(a1-3)Gal(b1-4)GlcNAc(b1-2)Man(a1-6)]Man(b1-4)GlcNAc(b1-4)GlcNAc
Outline: as §1

Gal(b1-3)GalNAc(b1-3)Gal = biological target: Gal(b1-3)GalNAc(b1-3)Gal
Outline: as §1

[13] = biological target: Gal(b1-3)GlcNAc(a1-6)Gal(b1-4)GlcNAc
Outline: as §1

Gal(b1-3)GlcNAc(b1-2)Man = biological target: Gal(b1-3)GlcNAc(b1-2)Man
Outline: as §1

[14] = biological target: Gal(b1-3)GlcNAc(b1-3)Gal(b1-4)Glc
Outline: as §1

[15] = biological target: Gal(b1-3)GlcNAc(b1-3)Gal(b1-4)GlcNAc(b1-2)[Gal(b1-3)GlcNAc(b1-3)Gal(b1-4)GlcNAc(b1-6)]Man(a1-6)[Gal(b1-3)GlcNAc(b1-3)Gal(b1-4)GlcNAc(b1-2)Man(a1-3)]Man(b1-4)GlcNAc(b1-4)[Fuc(a1-6)]GlcNAc
Outline: as §1

[16] = biological target: Gal(b1-3)GlcNAc(b1-3)Gal(b1-4)GlcNAc(b1-3)Gal(b1-4)GlcNAc(b1-2)[Gal(b1-3)GlcNAc(b1-3)Gal(b1-4)GlcNAc(b1-3)Gal(b1-4)GlcNAc(b1-6)]Man(a1-6)[Gal(b1-3)GlcNAc(b1-3)Gal(b1-4)GlcNAc(b1-3)Gal(b1-4)GlcNAc(b1-2)Man(a1-3)]Man(b1-4)GlcNAc(b1-4)[Fuc(a1-6)]GlcNAc
Outline: as §1

[17] = biological target: Gal(b1-3)GlcNAc(b1-3)Gal(b1-4)[Fuc(a1-3)]GlcNAc
Outline: as §1

Gal(b1-4)GlcNAc(b1-2)Man = biological target: Gal(b1-4)GlcNAc(b1-2)Man
Outline: as §1

[18] = biological target: Gal(b1-4)GlcNAc(b1-3)Gal(b1-4)GlcNAc(b1-3)Gal(b1-4)GlcNAc(b1-2)Man(a1-3)[Gal(b1-4)GlcNAc(b1-3)Gal(b1-4)GlcNAc(b1-3)Gal(b1-4)GlcNAc(b1-2)Man(a1-6)]Man(b1-4)GlcNAc(b1-4)[Fuc(a1-6)]GlcNAc
Outline: as §1

[19] = biological target: Gal(b1-4)GlcNAc(b1-3)Gal(b1-4)GlcNAc(b1-3)Gal(b1-4)GlcNAc(b1-3)Gal(b1-4)GlcNAc(b1-3)Gal(b1-4)GlcNAc(b1-2)[Gal(b1-4)GlcNAc(b1-3)Gal(b1-4)GlcNAc(b1-3)Gal(b1-4)GlcNAc(b1-3)Gal(b1-4)GlcNAc(b1-3)Gal(b1-4)GlcNAc(b1-6)]Man(a1-6)[Gal(b1-4)GlcNAc(b1-3)Gal(b1-4)GlcNAc(b1-3)Gal(b1-4)GlcNAc(b1-3)Gal(b1-4)GlcNAc(b1-3)Gal(b1-4)GlcNAc(b1-2)Man(a1-3)]Man(b1-4)GlcNAc(b1-4)[Fuc(a1-6)]GlcNAc
Outline: as §1

[20] = biological target: Gal(b1-4)GlcNAc(b1-3)Gal(b1-4)GlcNAc(b1-6)[Gal(b1-3)]GalNAc
Outline: as §1

Gal3S(b1-4)Glc6S = biological target: Gal3S(b1-4)Glc6S
Outline: as §1

Gal6S(b1-4)Glc = biological target: Gal6S(b1-4)Glc
Outline: as §1

[21] = biological target: GalNAc(b1-3)Gal(a1-6)Gal(b1-4)Glc
Outline: as §1

[22] = biological target: GlcNAc(a1-6)Gal(b1-4)GlcNAc
Outline: as §1

[23] = biological target: GlcNAc(b1-2)[GlcNAc(b1-4)]Man(a1-3)[GlcNAc(b1-4)][GlcNAc(b1-2)[GlcNAc(b1-6)]Man(a1-6)]Man(b1-4)GlcNAc(b1-4)[Fuc(a1-6)]GlcNAc
Outline: as §1

GlcNAc(b1-3)Fuc = biological target: GlcNAc(b1-3)Fuc
Outline: as §1

[24] = biological target: GlcNAc(b1-3)Gal(b1-4)GlcNAc(b1-2)Man(a1-3)[GlcNAc(b1-3)Gal(b1-4)GlcNAc(b1-2)Man(a1-6)]Man(b1-4)GlcNAc(b1-4)GlcNAc
Outline: as §1

[25] = biological target: GlcNAc(b1-3)Gal(b1-4)GlcNAc(b1-3)Gal(b1-4)GlcNAc(b1-3)Gal(b1-4)GlcNAc(b1-3)Gal(b1-4)GlcNAc(b1-2)Man(a1-3)[GlcNAc(b1-3)Gal(b1-4)GlcNAc(b1-3)Gal(b1-4)GlcNAc(b1-3)Gal(b1-4)GlcNAc(b1-3)Gal(b1-4)GlcNAc(b1-2)Man(a1-6)]Man(b1-4)GlcNAc(b1-4)GlcNAc
Outline: as §1

[26] = biological target: GlcNAc(b1-4)GlcNAc(b1-4)GlcNAc
Outline: as §1

[27] = biological target: GlcNAc(b1-4)GlcNAc(b1-4)GlcNAc(b1-4)GlcNAc(b1-4)GlcNAc
Outline: as §1

[28] = biological target: GlcNAc(b1-4)GlcNAc(b1-4)GlcNAc(b1-4)GlcNAc(b1-4)GlcNAc(b1-4)GlcNAc
Outline: as §1

Kdn(a2-3)Gal(b1-3)GalNAc = biological target: Kdn(a2-3)Gal(b1-3)GalNAc
Outline: as §1

Man(b1-4)GlcNAc = biological target: Man(b1-4)GlcNAc
Outline: as §1

[29] = biological target: Neu5Ac(a2-3)Gal(b1-3)GlcNAc6S
Outline: as §1

[30] = biological target: Neu5Ac(a2-3)Gal(b1-3)[Neu5Ac(a2-6)]GlcNAc(b1-3)[Fuc(a1-3)[Gal(b1-4)]GlcNAc(b1-6)]Gal(b1-4)Glc
Outline: as §1

[31] = biological target: Neu5Ac(a2-3)Gal(b1-4)GlcNAc(b1-2)Man(a1-3)[Neu5Ac(a2-6)Gal(b1-4)GlcNAc(b1-2)Man(a1-6)]Man(b1-4)GlcNAc(b1-4)GlcNAc
Outline: as §1

[32] = biological target: Neu5Ac(a2-3)Gal(b1-4)GlcNAc(b1-3)Gal(b1-4)GlcNAc(b1-3)Gal(b1-4)GlcNAc
Outline: as §1

[33] = biological target: Neu5Ac(a2-3)Gal(b1-4)GlcNAc(b1-3)Gal(b1-4)GlcNAc(b1-3)[Neu5Ac(a2-3)Gal(b1-4)GlcNAc(b1-3)Gal(b1-4)GlcNAc(b1-6)]GalNAc
Outline: as §1

[34] = biological target: Neu5Ac(a2-3)Gal(b1-4)GlcNAc(b1-6)[Gal(b1-3)]GalNAc
Outline: as §1

[35] = biological target: Neu5Ac(a2-3)Gal6S(b1-4)[Fuc(a1-3)]GlcNAc
Outline: as §1

[36] = biological target: Neu5Ac(a2-6)Gal(b1-4)GlcNAc(b1-3)Gal(b1-4)GlcNAc(b1-6)[Gal(b1-3)]GalNAc
Outline: as §1

[37] = biological target: Neu5Ac(a2-8)Neu5Gc(a2-3)Gal(b1-4)GlcNAc
Outline: as §1

B1: Mg3lysM (Mycosphaerella graminicola) (protein)
chain: APQNPPTSCSAAPQPTGTGSPGTVCGSTTFTNYTVKAGDTLGAIAKQYNSGVCDIAKVNGIDNPDYIKPDQVLSIPANCVTPDNTSCVKPVPVITNTCVLGVGSTYTVKSGDSFSAIATSFNITLASLEARNPQIPNYDLIFPGQVINTPLCPNSVCDSIGTYVIESGDIFYNLAQSNNVTVGQLESLNVNVNVTDIHPGDIIILPHNCHNITASA
Fuc(a1-2)Gal
  glycan array binding signal (z-score): -0.076
[1]
  glycan array binding signal (z-score): -0.042
[2]
  glycan array binding signal (z-score): 0.259
Fuc(a1-2)Gal(b1-4)GlcNAc
  glycan array binding signal (z-score): -0.021
[3]
  glycan array binding signal (z-score): -0.086
[4]
  glycan array binding signal (z-score): -0.089
[5]
  glycan array binding signal (z-score): -0.1
[6]
  glycan array binding signal (z-score): -0.127
[7]
  glycan array binding signal (z-score): -0.118
[8]
  glycan array binding signal (z-score): -0.072
[9]
  glycan array binding signal (z-score): 0.01
[10]
  glycan array binding signal (z-score): 0.023
[11]
  glycan array binding signal (z-score): -0.089
[12]
  glycan array binding signal (z-score): -0.058
Gal(b1-3)GalNAc(b1-3)Gal
  glycan array binding signal (z-score): 0.131
[13]
  glycan array binding signal (z-score): -0.12
Gal(b1-3)GlcNAc(b1-2)Man
  glycan array binding signal (z-score): -0.123
[14]
  glycan array binding signal (z-score): -0.065
[15]
  glycan array binding signal (z-score): 0.063
[16]
  glycan array binding signal (z-score): 0.15
[17]
  glycan array binding signal (z-score): -0.157
Gal(b1-4)GlcNAc(b1-2)Man
  glycan array binding signal (z-score): -0.039
[18]
  glycan array binding signal (z-score): -0.107
[19]
  glycan array binding signal (z-score): 0.14
[20]
  glycan array binding signal (z-score): -0.078
Gal3S(b1-4)Glc6S
  glycan array binding signal (z-score): -0.101
Gal6S(b1-4)Glc
  glycan array binding signal (z-score): -0.027
[21]
  glycan array binding signal (z-score): -0.127
[22]
  glycan array binding signal (z-score): -0.108
[23]
  glycan array binding signal (z-score): -0.113
GlcNAc(b1-3)Fuc
  glycan array binding signal (z-score): 0.041
[24]
  glycan array binding signal (z-score): -0.109
[25]
  glycan array binding signal (z-score): -0.191
[26]
  glycan array binding signal (z-score): 3.96
[27]
  glycan array binding signal (z-score): 19.9
[28]
  glycan array binding signal (z-score): 13.5
Kdn(a2-3)Gal(b1-3)GalNAc
  glycan array binding signal (z-score): 0.259
Man(b1-4)GlcNAc
  glycan array binding signal (z-score): 0.12
[29]
  glycan array binding signal (z-score): -0.154
[30]
  glycan array binding signal (z-score): 0.077
[31]
  glycan array binding signal (z-score): -0.088
[32]
  glycan array binding signal (z-score): -0.099
[33]
  glycan array binding signal (z-score): 0.153
[34]
  glycan array binding signal (z-score): -0.065
[35]
  glycan array binding signal (z-score): -0.14
[36]
  glycan array binding signal (z-score): 0.12
[37]
  glycan array binding signal (z-score): 0.137
